Hit rate of the full screen: of about 360,000 compounds, about 4,500 (1.2%) were called active. For the sample, actives were picked, then their nearest neighbours and some compounds at random. Values without a mark were called inactive. Cut-off read from the data, not from the text of the source: active = inhibition above about 30%; inactive = the rest.

The nature of the experiment: GDH-TPI coupling enzyme inhibitors, primary screen, artefact control for M. tuberculosis FBA inhibitor project, biochemical, absorbance, full deck (AID 588335).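 Note: 0% = DMSO wells and 100% = wells lacking the enzyme.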 The settings on record: GDH-TPI coupled enzyme counterscreen, NADH absorbance; at 4.8 µM; active compounds read high.
As for `NS(=O)(=O)c1ccc(CNC(=O)c2ccc(Cl)cc2[N+](=O)[O-])cc1`, the inhibition is -1.13%.
With `CC(C)c1ccc(S(=O)(=O)N2CCN(C(=O)CN3C(=O)NC(C)(c4ccccc4)C3=O)CC2)cc1` (stereo not given), the inhibition was -2.79%.
With `Cc1occc1C(=O)N/N=C/c1ccc(-c2cccc([N+](=O)[O-])c2)o1`, the inhibition was 34% (active).
The value for `O=C(CN1CCN(Cc2ccccc2)CC1)Nc1ccc(F)c(F)c1` was -9.79%; that for `CCCN(CC(=O)Nc1ccccc1C)C(=O)c1ccc2[nH]c3c(c2c1)CC(C)CC3` (stereo not given) was 18.2%.
For the molecule `CCOC(=O)c1ccc(COC(=O)c2cc(=O)[nH]c3ccccc23)o1`, the inhibition is 7.46%.
The value for `Cc1ccc(NC(=O)CS(=O)CC(=O)N(c2ccccc2)C(C)C(=O)NC2CCCC2)cc1` (stereo not given) was 7.17%; that for `C=CCc1cccc2cc(C(=O)OCC)c(=O)oc12` was 10.2%.
Under `CC(N=Cc1nc(-c2ccccc2)oc1O)c1ccccc1` (stereo not given) stands 46.8% (active).
Turning to `CCOC(=O)C=Cc1ccc(C(=O)OCC)[nH]1`, the inhibition is 46.3% (active).
`COc1cc(/C=N/NC(=O)c2cc(-c3ccccc3C)nc3ccccc23)cc(OC)c1O`: the inhibition was 76.5% (active).
Consider `Cc1c(NS(=O)(=O)c2cccc(C(=O)Nc3ccc(SC(F)F)cc3)c2)c(=O)n(-c2ccccc2)n1C`, for which the inhibition was 0.43%.
The value for `CC1(c2ccc(Cl)cc2Cl)NC(=O)N(CC(=O)Nc2cccnc2Cl)C1=O` (stereo not given) was 0%; that for `CCCCn1c(O)c(N=NC(=O)Cn2c(C(F)(F)F)nc3ccccc32)c2ccccc21` was -14.8%; that for `O=C(NNC1=NCCC1)c1cccc(S(=O)(=O)N2CCCCC2)c1` was 5.45%.
Consider `Oc1cccc(CCc2ccccn2)c1`, for which the inhibition was 7.36%.
Take `C[C@H](NC(=O)C1CCN(S(=O)(=O)c2ccccc2)CC1)C(=O)NCc1ccccc1`: the inhibition was -5.08%.
With `O=C(NCCCN1CCN(c2ccc(F)cc2)CC1)Nc1ccc([N+](=O)[O-])cc1`, the inhibition is 21.2%.
As for `COc1ccc(C2=Nn3c(nnc3-c3ccccc3OC)SC2)cc1OC1CCCC1`, the inhibition was 31.1% (active).
Consider `CCC(C)C1(C2CCCC2)NC(=O)NC1=O` (stereo not given), for which the inhibition is 0.88%.
The value for `COC(=O)c1ccc(Nc2ncnc3sccc23)cc1` was 8.09%; that for `CCn1cc(/C=C(\NC(=O)c2cc(OC)c(OC)c(OC)c2)C(=O)N2CCN(C)CC2)c2ccccc21` was 27.5%.
As to `COc1cccc(C(=O)Nc2nnc(S(=O)(=O)N3CCCCC3)s2)c1`, the inhibition is 40.7% (active).
Take `CCN(CC)c1ccc(/C=N/NC(=O)CNC(=O)c2cccs2)cc1`: the inhibition is 31.4% (active).
For the molecule `O=C(NN=CC=Cc1ccccc1)C(O)C(O)C(=O)NN=CC=Cc1ccccc1` (stereo not given), the inhibition is 20.2%.
On to `O=c1c2ccccc2c(-c2ccccc2)nn1-c1ccccn1`, for which the inhibition was 1.89%.
For the molecule `COC(=O)N/N=C/c1c[n+]([O-])c2ccccc2[n+]1[O-]`, the inhibition is 32.6% (active).
For the molecule `Cc1nnsc1C(=O)N/N=C/c1cccc(C(F)(F)F)c1`, the inhibition was 5.54%.
For `COc1ccccc1C(C)NC(=O)Cc1ccsc1` (stereo not given), the inhibition was 6.79%.
`O=C(NCc1cccnc1)c1cccnc1Sc1ccc(Cl)cc1`: the inhibition was -0.62%.
Under `O=C(c1ccco1)N1CCN(Cc2cccc(C(F)(F)F)c2)CC1` stands -0.77%.
As to `Cc1cc(OCCCC(=O)NCCN2C(=O)S/C(=C\c3cccnc3)C2=O)ccc1Cl`, the inhibition is 11.2%.
Consider `Cc1ccc(O)c(CCc2ccccc2)n1`, for which the inhibition is 5.82%.
Under `COc1ccc(OC)c(/C=N/NC(=O)CSc2nnc(C)n2-c2ccccc2)c1` stands 30.2%; under `CC(C=Cc1ccccc1)=NNS(=O)(=O)c1ccc([N+](=O)[O-])cc1`, 25.4%.
On to `CCOC(=O)c1cc(C)nc(S(C)(=O)=O)c1C#N`, for which the inhibition is -4.82%.
Consider `CNC(=O)c1csc(Cc2c(Cl)sc3ccc(Cl)cc23)n1`, for which the inhibition was -5.66%.
On to `O=C1N=C(N2CCOCC2)S/C1=C\C=C/c1ccccc1`, for which the inhibition is 31.1% (active).
Under `COCCn1cnnc1SCC(=O)Nc1cccc(S(=O)(=O)N2CCCCC2)c1` stands -5.42%.
Under `COc1ccc(CCn2c(NCCCN3CCOCC3)nc3c2c(=O)[nH]c(=O)n3C)cc1` stands 2.26%; under `CCOC(=O)c1cc2cc3ccccc3cc2oc1=O`, 38.1% (active); under `COc1cccc(N2CC(C(=O)NCc3n[nH]c(=O)c4ccccc34)CC2=O)c1` (stereo not given), 3.52%.
The value for `Oc1oc(-c2ccccc2Br)nc1/C=N/c1ccccn1` was 15.5%.
As to `CN(CC(O)COc1ccc(S(=O)(=O)N2CCOCC2)cc1Cl)C1CCCCC1` (stereo not given), the inhibition was -2.47%.
The value for `Cc1c(NC(=O)C(=O)N/N=C/c2cccs2)c(=O)n(-c2ccccc2)n1C` was 6.43%.
The value for `CCOC(=O)C1CCN(S(=O)(=O)c2ccc3c(c2)N(C)C(=O)CC(=O)N3C)CC1` was 6.72%; that for `O=C(NCC(=O)N1CCCCCCC1)c1ccccc1Cl` was 9.24%; that for `CCN(CC)C(=O)c1sc(NC(=O)c2ccco2)c(C#N)c1C` was 33.3% (active).
The value for `Cc1cccc(N2O[C@H]3C=CC2CCCC3)n1` was -10.9%.
Consider `CCN(CC)C(=O)C(C)N1c2cccc3cccc(c23)S1(=O)=O` (stereo not given), for which the inhibition was 9.73%.
The value for `Cc1noc(NS(=O)(=O)c2ccc(NC(=O)C34CCC(CC3)C4)cc2)c1C` was -6.12%; that for `O=C(CCNC(=O)c1ccccc1Cl)NN=Cc1ccco1` was 10.8%.
The value for `CCc1nn(CCCC(=O)Nc2ccc(C)cc2C)c(=O)c2cc3occc3n12` was 5.68%; that for `CN(C)c1ccc(C=NCCc2ccc(S(N)(=O)=O)cc2)cc1` was 54.4% (active); that for `COc1ccc(Nc2cc(Sc3ccc(OC)cc3)ncn2)cc1` was -3.81%.
The value for `Cc1cc2c(cc1C)NC(c1ccccn1)C1=C(CC(C)(C)CC1=O)N2` (stereo not given) was 29.6%; that for `C=CC(COCc1ccccc1)N(Cc1ccccc1)S(=O)(=O)c1ccccc1Br` (stereo not given) was 9.24%; that for `CCOC(=O)C1(CCOc2ccccc2)CCN(C(=O)c2cncs2)CC1` was 3.14%.
As to `Cc1ccc(NC(=O)C2CCN(S(=O)(=O)c3ccc4c(c3)NC(=O)CO4)CC2)cc1C`, the inhibition was -3.15%.
For the molecule `O=C(N/N=C/c1ccc2c(c1)OCO2)c1ccc(Cn2cc([N+](=O)[O-])cn2)o1`, the inhibition is 43.3% (active).
`CCOc1ccc(NC(=O)CN(C)CC(=O)NC(C)c2ccccc2)cc1OCC` (stereo not given): the inhibition was 11%.
Turning to `COc1ccc(N(CC(=O)N/N=C/c2cccs2)S(=O)(=O)c2ccc(OC)c(OC)c2)cc1`, the inhibition was 7.97%.
Turning to `COc1ccc(CCNC(=S)N2CCN(S(=O)(=O)c3ccc(F)cc3)CC2)cc1`, the inhibition was 1.03%.
Under `CN(C)c1ccc(-c2nnc(-c3cccnc3)o2)cc1` stands 30%; under `CCN(CC)c1ccc(/C=N/Nc2nc(C)cc(C)n2)c(O)c1`, 31.7% (active); under `CCOC(=O)c1c(C2CC2)csc1NC(=O)CSCc1c(C)noc1C`, 1.16%.
Take `Cc1ccc(-c2cc(C(=O)N/N=C/C=C/c3ccco3)c3ccccc3n2)cc1C`: the inhibition is 52.1% (active).
As for `C/C(=N\NC(=O)c1cccnc1)c1ccc(-n2ccnc2)cc1`, the inhibition was 12.6%.
The value for `Cc1cn(C)c(=O)n(C)c1=O` was -2.08%; that for `Cc1cc(C)nc(NS(=O)(=O)c2ccc(N/C=C\C(=O)c3cccs3)cc2)n1` was 10.6%; that for `O=c1c2ccccc2nc2n1C(CSCc1ccccc1)CS2` (stereo not given) was 2.03%.
Consider `COC(=O)c1cc(NC(=O)CC2C(=O)NCCN2C(=O)c2ccc(F)cc2)cc(C(=O)OC)c1` (stereo not given), for which the inhibition is 3.86%.
Under `CCOc1cc(/C=N/NC(=O)c2cccc(S(=O)(=O)N3CCOCC3)c2)ccc1OCC(=O)N(C)C` stands 26.9%; under `CC1(C)CC(=O)C2=C(C1)Nc1cc(C(=O)c3ccccc3)ccc1NC2c1ccccn1` (stereo not given), 32.1% (active).
Consider `CCCC(CCC(=O)OC)(C(=O)OCC)c1csc(N)n1` (stereo not given), for which the inhibition is 13%.
Under `COc1ccc(CN(C)C(=O)c2cc(-c3ccc(C)cc3C)nc3ccccc23)c(OC)c1OC` stands 0%.
The value for `O=C(O)CCn1cc(C=C2C(=O)NC(=S)NC2=O)c(-c2cccc(Br)c2)n1` was -11.4%; that for `CCOC(=O)c1nc(Nc2ccc(C(=O)OC)cc2)c2ccccc2n1` was 33.2% (active).
`COc1cc(C=NC2CCCCC2)ccc1O`: the inhibition is 32.4% (active).
The value for `O=C(N/C(=C\c1ccc([N+](=O)[O-])cc1)C(=O)N1CCOCC1)c1cccc(Br)c1` was 28.7%; that for `O=C(CCN1C(=O)c2ccccc2C1=O)NCCCn1ccnc1` was -1.58%.
Consider `Cc1ccc(/C=N/NC(=O)C(NC(=O)c2ccccc2)c2n[nH]c(=O)c3ccccc23)cc1` (stereo not given), for which the inhibition was 1.58%.
Under `Cc1nc2ccc(C(=O)N/N=C/c3ccc(O)cc3)cc2[nH]1` stands 36.4% (active); under `CCOC(=O)N/N=C/c1cn(Cc2ccccc2Cl)c2ccccc12`, 17%.
Consider `Cc1ccc(N2C(=O)C3C4C=CC(CC4)C3C2=O)cc1Cl` (stereo not given), for which the inhibition was 0%.
For `CN(Cc1c(F)cccc1Cl)C(=O)COC(=O)Cn1cnc2ccccc2c1=O`, the inhibition is 7.14%.
As for `Cc1ccc(-c2cc(C(=O)NN)n[nH]2)o1`, the inhibition is -4.43%.
As to `O=C(COC(=O)c1ccc(O)cc1O)c1ccc2c(c1)OCCO2`, the inhibition was -0.63%.
With `COc1cc(C(F)(F)F)nc2c(Br)c(C(C)(C)C)nn12`, the inhibition is 11.5%.
The value for `O=C(O)/C=C\C(=O)Nc1ccc(OCc2ccccc2)cc1` was 5.18%; that for `O=C(O)CCn1c(O)c(C=C2N=c3ccccc3=N2)sc1=S` was 22.8%.
Under `COc1ccc(/C=N/Nc2nc(-c3ccc(C)cc3)c(C#N)c(=O)[nH]2)cc1` stands 10%; under `CSc1nc2ccccc2cc1/C=C(\C#N)c1ccc(Cl)cc1Cl`, 12.3%; under `C/C(=N\NC(=O)c1cccc(N2CCCC2=O)c1)c1ccc(N)cc1`, 5.43%.
With `O=c1c2ccccc2nc2n1C(CSCc1cccc(C(F)(F)F)c1)CS2` (stereo not given), the inhibition was 32.9% (active).

The values above are taken from PubChem BioAssay AID588335 (The Scripps Research Institute Molecular Screening Center, 2011).
